# MCF10A rereplic – induces DNA re-replication in MCF 10a normal breast cells; MCF 10A DNA re-replication, Hoechst nuclear intensity, 48 h; 350,000 compounds, 2.9% hits; Potency, µM (top dose mostly 46.1 µM), inactives show top-dose activity, positive = re-replication, actives largely listed as activators; further: % of control where 0% means no effect; nearly all actives have a fitted effect of over 50% in size
# HT1080 IDH1KD tx – toxicity to HT-1080 IDH1 knockdown cells (counter line) | HT-1080 IDH1 knockdown viability, ATP luminescence, 48 h | Potency, µM (titrated, usually from 46.1 µM), for inactives: at the highest dose activity, negative = toxicity, hits mostly cytotoxic | 360,000 compounds, 2% hits | AID 686971;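 further: 0% = DMSO wells and -100% = cell-free medium wells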
#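 In this qHTS, HT-1080 cells depleted of IDH1 are exposed for 48 h at 37 °C to compound titrations. Toxicity is scored from CellTiter-Glo luminescence, with DMSO as full viability and medium alone as none.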
# KB-3-1 tox – KB-3-1 parental cell cytotoxicity; KB-3-1 viability, CellTiter-Glo ATP luminescence, 72 h; 400,000 compounds, 1.4% hits; Potency, µM (top dose mostly 46.1 µM), usual class: cytotoxic; further: on the % scale 0 is the no-effect control and ±100 the full control effect; nearly all actives have a fitted effect of over 60% in size
#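 Parental KB-3-1 adenocarcinoma cells in phenol-red-free DMEM with 10% FBS were pin-treated with compounds at several concentrations, incubated 72 h at 37 °C, and viability read by CellTiter-Glo luminescence; concentration-effect curves were fitted after normalization.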
# HT1080NT lethal – kills 2HG-producing HT-1080-NT fibrosarcoma cells. Potency, µM (top dose mostly 46.1 µM), for the others: at the top dose activity, negative = less viability, most hits filed as cytotoxic. AID 686970. 360,000 compounds, 1.6% hits. HT-1080-NT fibrosarcoma viability, CellTiter-Glo ATP luminescence, 48 h;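 further: NT is the 2HG producing partner of a matched IDH1 knockdown line; 0% = DMSO-treated cells and -100% = media-only wells without cells; nearly all actives have a fitted effect of over 55% in size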
#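 HT-1080-NT fibrosarcoma cells (2HG-overproducing), 750 cells/well in RPMI with 5% FBS, dosed after 2 h and incubated 48 h at 37C. CellTiter-Glo luminescence normalized to DMSO and no-cell wells; concentration-response curves fitted and classed.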
# SW480 rerep – inducers of DNA re-replication in SW480 colon cancer cells; SW480 DNA re-replication, Hoechst DNA content imaging, 48 h; Potency, µM (doses to about 46.1 µM), for inactives: at the top dose re-replication activation, actives largely listed as activators; 340,000 compounds, 1.8% hits; AID 624297; further: % of control where 0% means no effect; nearly all actives have a fitted effect of over 55% in size
#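 250 cells/well; 23 nL cpd via pin tool; 48 hr, 37 C, 5% CO2; Hoechst 40 min; imager read of total nuclear intensity, ex 405/em 500-530 nm.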
# KB-V1 MDR tox – kills drug-selected multidrug resistant KB-V1 cells. 400,000 compounds, 3.4% hits. KB-V1 MDR cells viability, CellTiter-Glo, 72 h. Potency, µM (doses to about 46.1 µM), usual class: cytotoxic; further: on the % scale 0 is the no-effect control and ±100 the full control effect; nearly all actives have a fitted effect of over 60% in size
#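 Drug-selected KB-V1 cells, grown in DMEM lacking phenol red with 10% FBS, receive compound titrations; after three days at 37 degrees C, surviving cell ATP is quantified by CellTiter-Glo luminescence and responses normalized and curve-fitted.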
# Active calls of the source: *; i = inactive; ? = inconclusive; · = no result shown; ! = not confirmed by another sample; [ ] = remark or other dose. Most compounds without a hit are left out; they make up all but 7.9% or so of the library. The call rests on the fitted dose curve; in most records, active means well fitted curve in the direction sought with a large enough effect; inconclusive means small, poorly fitted or top-dose-only effect, or another doubt; inactive means no such curve, though single readings can be large; an effect the other way counts as inactive or inconclusive. Potency means the concentration at half of the fitted maximal effect.
SMILES,MCF10A rereplic,HT1080 IDH1KD tx,KB-3-1 tox,HT1080NT lethal,SW480 rerep,KB-V1 MDR tox
COc1ccc2c(c1O)-c1ccccc1CCN(C)C2,-10%,-1%,i,-3%,-34%,i
C[C@H](CO)N1C[C@H](C)[C@H](CN(C)S(=O)(=O)c2cccc(C#N)c2)OCc2cnnn2CCCC1=O,·,9%,i,4%,·,i
COc1ccc(-c2c(C)nn(-c3ccccc3)c2N)cc1,-2%,?,i,1%,-4%,i
O=C(CSc1nc2c(oc3ccccc32)c(=O)[nH]1)Nc1cccc(Cl)c1,·,·,i,·,·,i
COc1cccc(C(=O)N2c3cc(C)ccc3OCC2C(C)(C)C)c1 (stereo not given),2%,16%,i,?,-2%,i
C=CCn1c(SCC(=O)NC2CCCCC2)nnc1-c1ccc(OC)cc1,-38%,16%,i,15%,-8%,4.1µM*
CCOC(=O)C(C)N1N=C(/C=C/c2ccc(C)cc2)CCC1=O (stereo not given),16%,-5%,?,-20%,14%,16µM*
Nc1nc(N)c2cc(S(=O)(=O)c3cccc(C(F)(F)F)c3)ccc2n1,·,10µM*,?,13µM*,·,?
CN(C)S(=O)(=O)N(CC(=O)N1CCC(Cc2ccccc2)CC1)c1ccccc1,-7%,-13%,i,-14%,-12%,i
CC(Nc1nc(-c2cccnc2)nc2ccccc12)c1ccc(F)cc1 (stereo not given),?,?,?,-27%,4%,18µM*
C=CCn1c(-c2cccs2)nc2ccccc21,5%,-2%,i,2%,-2%,i
Cc1ccc(S(=O)(=O)NCc2ccc(C(=O)N3CCc4ccccc4C3)cc2)cc1,16%,17%,i,2%,11%,4.6µM*
Cc1cccc(C(=O)N2CCC(=O)N([C@H](COCc3cccc(C(F)(F)F)c3)Cc3ccccc3)CC2)c1,·,?,i,?,·,23µM*
O=C(Nc1cccc(C(=O)O)c1)/C(=C\c1ccc2c(c1)OCO2)NC(=O)c1ccccc1Br,·,0%,i,1%,·,i
O=C(Nc1ccc(Cc2ccncc2)cc1)C1CCC(N2C(=O)C3C4C=CC(C5CC45)C3C2=O)CC1 (stereo not given),?,?,?,?,14%,12µM*
CN1CCCC(CC2c3ccccc3Sc3ccccc32)C1 (stereo not given),-29%,18µM*,i,21µM*,-11%,18µM*
COCCCNC(=O)c1ccc2c(c1)N(Cc1ccccc1F)C(=O)c1ccccc1S2=O (stereo not given),·,·,i,·,·,?
COc1ccc(COc2cc(-c3cccc(OC)c3)nc3ccc(N)cc23)cc1,0.73µM*,2.1µM*,?,0.82µM*,1.5µM*,5.8µM*
COc1cccc(-n2nnnc2SCC(=O)Nc2ccc3c(c2)OCCO3)c1,-1%,?,i,14µM*,0%[9.22 µM],i
c1ccc(CN2CCN(CCOCCOc3ccc4c(c3)CCC4)CC2)cc1,?,?,?,16µM*,?,?
Cc1ccc(F)c(S(=O)(=O)NC(=O)C2(C)CCN2C(=O)c2sccc2C)c1 (stereo not given),·,0%,i,21%,·,i
CN(Cc1ccccc1)S(=O)(=O)c1ccc(Cl)c(C(=O)NCc2ccc3c(c2)OCO3)c1,-2%,-11%,i,-6%,-100%,12µM*
COc1cc2nc(NC(=O)c3ccc(S(=O)(=O)N4CCc5ccccc54)cc3)sc2cc1OC,·,·,?,·,·,7.3µM*
COC(=O)[C@@]1(Sc2ccc(C)cc2)CC(=O)N(c2ccccc2)[C@@H]1c1ccccc1,·,?,?,?,·,16µM*
CC1CCN(C(=O)COC(=O)c2cccc(S(=O)(=O)N(C)c3ccccc3)c2)CC1,?,2%,i,2%,-6%,21µM*
SMILES,MCF10A rereplic,HT1080 IDH1KD tx,KB-3-1 tox,HT1080NT lethal,SW480 rerep,KB-V1 MDR tox
COc1cc(NC(=O)C(C)(C)C)c(C(=O)OCC(=O)Nc2cc(C)on2)cc1OC,·,0%,?,6%,·,i
CC(C)Cn1c(N)c(C(=O)COC(=O)c2c(F)cccc2F)c(=O)n(C)c1=O,0.52µM*,-2%,?,1%,-56%,i
N/C(=N\OC(=O)/C=C/c1ccccc1)c1ccccn1,-7%,13%,i,12%,-8%,i
CCC(CC)c1nn2c(=O)cc(COc3ccc(NC(=O)c4ccc(Cl)cc4)cc3)nc2s1,·,·,i,·,·,i
C#CCSC1=C(C#N)C(c2cccs2)C(C(=O)OCC)=C(C)N1 (stereo not given),14%,-11%,i,9%,4%,10µM*
COc1ccc(Nc2nc(OC)nc(OC)n2)cc1,-4%,3%,i,18%,1%,i
Cc1noc(NS(=O)(=O)c2ccc(N/C=C\C(=O)c3ccc4c(c3)OCO4)cc2)c1C,5.8µM*,10µM*,i,-2%,7%,i
Cc1nn(CCCC(=O)Nc2ccccc2C(F)(F)F)c(=O)c2c1sc1ccccc12,·,·,i,·,·,i
Cc1ccc(C)c(NCC(=O)c2ccc(Cl)cc2)c1,23µM*,0%,i,-5%,?,i
CCOC(=O)CCCSc1nc(-c2ccc3c(c2)OCO3)cc(C(F)(F)F)c1C#N,1%,-5%,i,-18%,?,i
O=C(/C=C/c1ccccc1)Nc1cccc(S(=O)(=O)Nc2ccccc2F)c1,?,-13%,i,2%,11%,9.2µM*!
Cc1nn(C)c(C)c1NC(=O)CSc1nnc(C)n1-c1ccccc1,0%,0%,i,6%,-4%,i
CC(=O)C1=C(C)NC(SCC(=O)Nc2nc3ccccc3s2)=C(C#N)C1c1ccc(Cl)cc1 (stereo not given),22%,-3%,?,-21%,16µM*,?
CCOC(=O)c1c(NC(=O)CSc2cn(CCNC(=O)c3c(F)cccc3F)c3ccccc23)sc2c1CCCC2,·,·,?,·,·,i
COc1ccc(/C(C)=N/Nc2nc3ccccc3nc2C)cc1OC,-3%,?,i,-19%,-13%,i
Cc1cccc(CN2C(=O)c3ccccc3S(=O)(=O)c3ccc(C(=O)OCC4CCCO4)cc32)c1 (stereo not given),·,·,i,·,·,?
CCOC(=O)/C(C#N)=C/c1cc(C)n(-c2ccccc2)c1C,?,12%,i,4%,0%,9.2µM*
C(=N\n1cnnc1)/c1cccc(Oc2ccccc2)c1,730%[0.0737 µM],2%,i,4%,21%,i
Cc1nc(-c2cc(C#N)c(=O)[nH]c2C)cs1,-2%,4%,?,-15%,-6%,4.6µM*
COc1ccc(OC)c(NC(=O)Cn2cnc3ccc(S(=O)(=O)N4CCC(C)CC4)cc3c2=O)c1,·,·,i,·,·,i
CS(=O)CC(O)(c1ccc(F)cc1)C1CC1 (stereo not given),·,2%,i,1%,·,i
